# Where “and” joins values, the source holds several entries; their conditions need not be identical. Equal entries are not always repeated. Inconclusive results are not listed. For some assays here: Results with a measured potency or affinity are listed apart. Calls of active or inactive are those of the source. Unless noted, no rule for the calls is given here.
# Columns and labels:
# [1] = system: Aerobactin synthetase IucA (Klebsiella pneumoniae); experiment: inhibition of K. pneumoniae IucA enzyme – biochemical, Tocris library, absorbance (AID 1345561); settings: purified IucA enzyme assay, absorbance (OD) read-out; stronger effect = lower value;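 tested at 8 µM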;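 also: 100% = enzyme without compound and 0% = no enzyme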
# [2] = viability loss in pontine glioma line – cell-based, SU-DIPG-XIII, MIPE5.0, CellTiter-Glo, qHTS, dose response (AID 1347064; cut-off not given, nearly all actives have AC50 up to about 23 µM;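 as to AC50: cells exposed to compound for 48 hours before the viability read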); settings: CellTiter-Glo ATP luminescence
# [3] = signal quenchers or enhancers, Cy5 substrate/SSB – biochemical, NIH Clinical Collection, E. coli SSB, artefact control for HCV NS3 helicase inhibitor project (AID 743268); settings: Cy5-oligo bound E. coli SSB, fluorescence interference
# [4] = system: Hepatitis C virus NS3 helicase; experiment: blockers of NS3h binding to DNA – biochemical, fluorescence polarization, NIH Clinical Collection, primary screen (AID 743270); settings: NS3 helicase binding to Cy5-dT15 DNA, stronger effect = higher value, concentration not given here
# [5] = biological target: Single-stranded DNA-binding protein (Escherichia coli (strain K12)) (UniProt P0AGE0); experiment: SSB-ssDNA binding inhibitors – biochemical, fluorescence polarization, NIH Clinical Collection, counter-screen for HCV NS3 helicase inhibitor project (AID 743271; in the data active = inhibition above about 28%); settings: E. coli SSB-DNA binding, stronger effect = higher value, concentration not given here
# [6] = compounds distorting NS3 helicase fluorescence signal – biochemical, NIH Clinical Collection, artefact control for HCV NS3 helicase inhibitor project (AID 743272); settings: fluorescence interference counterscreen, HCV NS3 helicase assay; stronger effect = lower value;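 also: HCV NS3 helicase with a Cy5 labelled single stranded DNA probe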
# [7] = restoration of touch response, mutant HTT neurons – whole organism, C. elegans mechanosensory neurons, N-terminal huntingtin (AID 1599); settings: C. elegans polyQ-huntingtin mechanosensory neurons, stronger effect = higher value
# [8] = glutamate transport activators, MN-1 cells, MN-1 cell line (AID 1612); settings: MN-1 motor neuron cells, stronger effect = higher value;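 also: tested at 1 µM final; 0% = mean of DMSO vehicle wells on each plate; positive means more glutamate uptake than control and negative means less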
# [9] = GFP-Q80 aggregate reduction, neuronal-like cells, cell-based, NGF-treated PC12, GFPQ80 (AID 1614); settings: PC12 NGF-treated GFP-polyQ80 inclusion reduction;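 also: lower means fewer inclusions and 0 means no inclusions at all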
# [10] = 75Q-TubH aggregate inhibition, S. cerevisiae, yeast (AID 1616); settings: S. cerevisiae 75Q-TubH polyglutamine aggregation suppression; stronger effect = higher value
# [11] = compounds altering HSF1 focus formation in cells – imaging, Selleck Cancer Library (AID 1347162; in the data active = plate-normalised HSF1 focus index below about 0.46); settings: human cells, HSF1 nuclear foci imaging, at 10 µM; SSMD: measured here: HSF1 foci SSMD mean; cell count: measured here: cell number; plate-normalised HSF1 focus index: stronger effect = lower value
# [12] = chitosan synthesis blockers in C. neoformans – flow cytometry, Cibacron Brilliant Red staining (AID 1347148); settings: Cryptococcus neoformans chitosan, stronger effect = lower value; at 10 µM unless noted;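 also: compound exposure lasted three days at 37 degrees C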
# [13] = rescue of PC12 cells from polyQ htt toxicity – LDH release (AID 1610); settings: PC12 mutant huntingtin toxicity, final LDH at 4 uM, stronger effect = lower value
compound,measurement,setting,value
O=C(O)Cc1nn(Cc2ccc(Br)cc2F)c(=O)c2ccccc12,remaining activity,[1],92.7% (inactive)
CC(C)C[C@H]1C(=O)N2CCC[C@H]2[C@]2(O)O[C@](NC(=O)[C@@H]3C=C4c5cccc6[nH]c(Br)c(c56)C[C@H]4N(C)C3)(C(C)C)C(=O)N12,remaining activity,[1],93.8% (inactive)
CC(C)(O)CC[C@@H](O)[C@](C)(O)[C@H]1CC[C@@]2(O)C3=CC(=O)[C@@H]4C[C@@H](O)[C@@H](O)C[C@]4(C)[C@H]3CC[C@]12C,outcome,[2],inactive
CC(=O)[C@H]1CC[C@H]2[C@@H]3CCC4=CC(=O)CC[C@]4(C)[C@H]3CC[C@]12C,fluorescence ratio,[3],0.96 (inactive)
same,inhibition,[4],-6.73% (inactive)
same,inhibition,[5],1.44% (inactive)
same,fluorescence ratio,[6],0.92 (inactive)
O=C(O)c1cc(=O)c2ccccc2[nH]1,rescue above control,[7],12.3
same,glutamate uptake change,[8],-1.73%
same,inclusion score,[9],2
same,aggregation suppression score,[10],0.981
same,remaining activity,[1],94.6% (inactive)
C[C@H](CCC(=O)O)[C@H]1CC[C@H]2[C@@H]3[C@H](O)C[C@@H]4C[C@H](O)CC[C@]4(C)[C@H]3CC[C@]12C,outcome,[2],inactive
C[C@H]1O[C@@H](O[C@H]2[C@@H](O)C[C@H](O[C@H]3[C@@H](O)C[C@H](O[C@H]4CC[C@@]5(C)[C@H](CC[C@@H]6[C@@H]5C[C@@H](O)[C@]5(C)[C@@H](C7=CC(=O)OC7)CC[C@]65O)C4)O[C@@H]3C)O[C@@H]2C)C[C@H](O)[C@@H]1O,AC50,[2],0.132 µM (active)
CC(C)(S)[C@@H](N)C(=O)O,outcome,[2],inactive
COc1ccc(-c2cc(=O)c3c(O)cc(O[C@@H]4O[C@H](CO[C@@H]5O[C@@H](C)[C@H](O)[C@@H](O)[C@H]5O)[C@@H](O)[C@H](O)[C@H]4O)cc3o2)cc1O,outcome,[2],inactive
CCCn1c(=O)c2[nH]c(C3CCCC3)nc2n(CCC)c1=O,rescue above control,[7],18.1
same,glutamate uptake change,[8],-12.9%
same,inclusion score,[9],2
same,aggregation suppression score,[10],1.32
same,remaining activity,[1],119% (inactive)
CCC[C@@H]1C[C@@H](C(=O)N[C@@H]([C@H]2O[C@H](SC)[C@H](O)[C@@H](O)[C@H]2O)[C@H](C)Cl)N(C)C1,outcome,[2],inactive
C=C1CC[C@@H]2[C@](C)(CO)[C@H](O)CC[C@@]2(C)[C@@H]1C/C=C1/C(=O)OC[C@H]1O,AC50,[2],20.9 µM (active)
O=C(O)c1cc(=O)c2ccc(Cl)cc2[nH]1,remaining activity,[1],104% (inactive)
O=C(O)C1=CCNCC1,rescue above control,[7],-1.41
same,glutamate uptake change,[8],8.29%
same,inclusion score,[9],2
same,aggregation suppression score,[10],1.29
same,remaining activity,[1],102% (inactive)
CC[C@@]1(O)C[C@H](O[C@H]2C[C@H](N(C)C)[C@H](O[C@H]3C[C@H](O)[C@H](O[C@H]4CCC(=O)[C@H](C)O4)[C@H](C)O3)[C@H](C)O2)c2c(cc3c(c2O)C(=O)c2c(O)cccc2C3=O)[C@H]1C(=O)OC,AC50,[2],16.6 µM (active)
COc1cc([C@@H]2c3cc4c(cc3[C@H](O)[C@H]3COC(=O)[C@@H]23)OCO4)cc(OC)c1OC,AC50,[2],2.63 µM (active)
COC1=C(OC)C(=O)C(C/C=C(\C)CC/C=C(\C)CC/C=C(\C)CC/C=C(\C)CC/C=C(\C)CC/C=C(\C)CC/C=C(\C)CC/C=C(\C)CC/C=C(\C)CCC=C(C)C)=C(C)C1=O,SSMD,[11],2.18
same,cell count,[11],7460
same,plate-normalised HSF1 focus index,[11],1.08 (inactive)
CCC(=O)NCC[C@@H]1CCc2ccc3c(c21)CCO3,outcome,[2],inactive
O=C(O)C1=CCCNC1,remaining activity,[1],107% (inactive)
Nc1ccn([C@@H]2O[C@H](CO)[C@@H](O)[C@H]2O)c(=O)n1,outcome,[2],inactive
COc1cc2c(c(OC)c1OC)-c1ccc(OC)c(=O)cc1C(NC(C)=O)CC2 (stereo unspecified),remaining activity,[1],109% (inactive)
O=C(O)c1c2ccccc2cc2ccccc12,rescue above control,[7],12.4
same,glutamate uptake change,[8],11%
same,inclusion score,[9],2
same,aggregation suppression score,[10],0.249
same,remaining activity,[1],101% (inactive)
COc1cccc(OC)c1OCCNCC1COc2ccccc2O1 (stereo unspecified),remaining activity,[1],108% (inactive)
O=C(/C=C/c1ccc(O)c(O)c1)O[C@H](Cc1ccc(O)c(O)c1)C(=O)O,remaining activity,[1],105% (inactive)
C=C1C(=O)O[C@H]2[C@H]1CC/C(C)=C/CC[C@@]1(C)O[C@@H]21,remaining activity,[1],83.6% (inactive)
COc1ccc([C@@H]2CC(=O)c3c(O)cc(O[C@@H]4O[C@H](CO[C@@H]5O[C@@H](C)[C@H](O)[C@@H](O)[C@H]5O)[C@@H](O)[C@H](O)[C@H]4O)cc3O2)cc1O,outcome,[2],inactive
NCCCCCCNS(=O)(=O)c1cccc2c(Cl)cccc12,rescue above control,[7],4.12 and -5.26 and -2.52
same,glutamate uptake change,[8],18.7% and -10.2% and 14.1%
same,inclusion score,[9],1
same,aggregation suppression score,[10],0.802 and 0.897 and 0.965
same,fold fluorescence,[12],9.13 [at 132.5 µM] (inactive)
CCOc1ccc2c(c1)C(C)=CC(C)(C)N2,rescue above control,[7],5.1
same,normalised LDH release,[13],1.06
same,glutamate uptake change,[8],23.6%
same,aggregation suppression score,[10],0.616
NC(=NCc1ccccc1)NC(=O)c1nc(Cl)c(N)nc1N,rescue above control,[7],5.46
same,normalised LDH release,[13],1.01
same,glutamate uptake change,[8],12.4%
same,aggregation suppression score,[10],1.26
same,fold fluorescence,[12],5.57 [at 156.4 µM] (inactive)
N[C@@H](Cc1c[nH]c2ccccc12)C(=O)O,rescue above control,[7],-5.37
same,glutamate uptake change,[8],-7.55%
same,inclusion score,[9],2
same,aggregation suppression score,[10],1.04
CC(=O)NCCc1c[nH]c2ccc(O)cc12,rescue above control,[7],2.04
same,glutamate uptake change,[8],0.88%
same,inclusion score,[9],2
same,aggregation suppression score,[10],1.34
CC(Oc1ccccc1)C(=O)N[C@@H]1C(=O)N2[C@@H]1SC(C)(C)[C@@H]2C(=O)O (stereo partly specified),rescue above control,[7],-10.5
same,glutamate uptake change,[8],10.6%
same,inclusion score,[9],2
same,aggregation suppression score,[10],1.29
CCCCC/C=C\C/C=C\C/C=C\C/C=C\CCCC(=O)O,fold fluorescence,[12],5.45 (inactive)
O=C(O)c1cc2cc(Cc3cccnc3)ccc2o1,rescue above control,[7],-5.98
same,normalised LDH release,[13],1.48
same,glutamate uptake change,[8],-0.47%
same,inclusion score,[9],2
same,aggregation suppression score,[10],1.23
C[C@@H]1O[C@@H](O[C@H]2[C@H](Oc3cc(O)c4c(c3)O[C@H](c3ccc(O)cc3)CC4=O)O[C@H](CO)[C@@H](O)[C@@H]2O)[C@H](O)[C@H](O)[C@H]1O,glutamate uptake change,[8],6.96%
same,inclusion score,[9],2
same,aggregation suppression score,[10],1.02
CC1CCCC(C)N1NC(=O)c1ccc(Cl)c(S(N)(=O)=O)c1 (stereo unspecified),rescue above control,[7],-10.1
same,glutamate uptake change,[8],-0.09%
same,inclusion score,[9],2
same,aggregation suppression score,[10],1.2
